High-throughput results deposited in PubChem by Broad Institute.
PAX8 reporter: lowers PAX8-driven luciferase in RMG-I cells | 1.2% of 360,000 active | inhibition, % at 12.6 µM | RMG-I TPO-luciferase reporter, SteadyGlo, 24 h | AID 652154;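 active = mean replicate inhibition at least 60% with every replicate also reaching 60%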;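 note: luciferase light reporting Pax8 driven TPO promoter activity; plate controls were median of neutral control wells for no effect and mitoxantrone controls for full effect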
aSyn UTR inh: MLPCN primary screen, SNCA 5' untranslated region; inhibition, % (tested at 7.5 µM); alpha-synuclein 5'UTR reporter, inhibitor activity; 0.82% of 300,000 active; in the data active = inhibition above about 60%;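 note: H4 neuroglioblastoma cells stably carrying SNCA 5'UTR luciferase fusion; 0% = DMSO wells and 100% = positive control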
Shn3 inh set2: inhibitors of Schnurri-3 3'UTR reporter in osteoblasts; Clone20 osteoblast Shn3 3'UTR firefly luciferase, 24 h; inhibition, % at 12.5 µM; 0.52% of 360,000 active; AID 588674;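 active = mean inhibition of at least 75% with every replicate also reaching 75%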;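 note: 0% = median of neutral control wells and 100% = pilot-screen positive control compound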
EBV LMP1 NFkB: inhibitors of Epstein-Barr LMP1-induced NF-kappaB reporter. LMP1-induced NF-kappaB luciferase reporter cells, luminescence. inhibition, % at 12.5 µM. 0.69% of 350,000 active. AID 504558; in the data active = inhibition above about 41%;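 note: 0% = neutral control wells and 100% = reference inhibitor control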
MITF TRPM1 inh: MITF TRPM1 promoter inhibition in SK-MEL-5 cells; SK-MEL-5 TRPM1 promoter luciferase, 24 h; inhibition, % at 12.5 µM; AID 488899; 0.83% of 330,000 active;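 active = mean inhibition across replicates of 60% or more, whatever share of single replicates reaches that level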
An asterisk follows results filed as active; ? = inconclusive; / = no result shown. An excerpt weighted towards active compounds, which were near 2.1% of everything screened.

SMILES | PAX8 reporter | aSyn UTR inh | Shn3 inh set2 | EBV LMP1 NFkB | MITF TRPM1 inh
O=C(Cn1ncc(Cl)c(Cl)c1=O)c1ccc(Cl)cc1 | 33 | -22 | 70 | -78 | 80*
O=C(/C=C/c1ccccc1)NC(NC(=S)Nc1cccc(O)c1)C(Cl)(Cl)Cl (stereo not drawn) | 9 | -1 | 12 | 6 | 10
COc1ccccc1NC(=O)c1ccc(CS(=O)(=O)c2ccc(C)cc2)cc1 | 4 | 29 | 46 | 1 | 2
COc1ccc(-c2ccc(NC(=O)c3ccco3)cc2)nn1 | ? | 55 | 24 | 57* | 21
COc1cccc(/C=C/c2ccccn2)c1O | -77 | -98 | -157 | -11 | -60
COc1cc(C(=O)N/N=C/C2CC=CCC2)cc(OC)c1OC (stereo not drawn) | -8 | 108* | 3 | 3 | -5
CC(C)C1CC(N(C)C)=CC(=S)N1 (stereo not drawn) | 78* | / | / | / | /
CCn1c(C)nc2cc(C(=O)N/N=C/c3cccc(O)c3O)ccc21 | -1 | -4 | 91* | 0 | 4
O=[N+]([O-])c1ccc(N2CCN(Cc3cccc([N+](=O)[O-])c3)CC2)cc1 | 26 | 12 | 16 | 54* | 6
COc1ccc(Cn2c(=O)[nH]c3cc(C(=O)N4CCN(c5ccccc5OC)CC4)ccc3c2=O)cc1 | / | 10 | 27 | 2 | 18
COc1ccc(/C=N/NC(=O)c2ccncc2)cc1COc1ccc(NC(C)=O)cc1 | 24 | 80* | / | / | /
CS(=O)(=O)c1ccc(Cl)c(C(=O)NC2CCSc3ccccc32)c1 (stereo not drawn) | 14 | 19 | 2 | 5 | 5
CC(C)C[C@H]1CN=C(N(C)C)N1CC1CCCCCC1 | -18 | / | 87* | -8 | 12
Cc1cc(C(=O)NC2CCCc3c2cnn3-c2cccc(C)c2C)n(C)n1 (stereo not drawn) | 22 | -3 | 91* | 23 | 28
C[C@H]1CCCCO[C@H](CN(C)C(=O)C2CCCCC2)[C@@H](C)CN([C@@H](C)CO)C(=O)c2cc(NS(=O)(=O)c3ccc(Cl)cc3)ccc2O1 | 86* | / | / | / | /
N#Cc1ccc(-c2ccc([C@@H]3[C@@H](CO)N4C(=O)CN(C(=O)C5CCCCC5)C[C@@H]34)cc2)cc1 | 5 | / | / | / | /
CC(C)c1ccc(/C=C/C(=O)O)cc1 | 7 | 5 | -10 | 0 | 0
CN(C)CCNc1nc(S(=O)(=O)c2ccccc2)c(Cl)s1 | 4 | -9 | 4 | -3 | 2
S=c1[nH]nc(-c2cc(-c3ccccc3)n[nH]2)n1/N=C/c1ccc(Cl)c(Cl)c1 | 11 | 33 | 10 | -2 | -12
O=C1c2ccccc2C(Nc2ccc(Cl)cc2)N1CCN1CCOCC1 (stereo not drawn) | -9 | -7 | -3 | 83* | 10
C[C@@H]1CCCCO[C@@H](CN(C)S(=O)(=O)c2cccs2)[C@H](C)CN([C@@H](C)CO)C(=O)c2cc(NS(=O)(=O)c3ccc(Cl)cc3)ccc2O1 | 70* | / | / | / | /
CC(C)CC#Cc1ccc2c(c1)O[C@H](CN(C)Cc1ccncc1)[C@@H](C)CN([C@H](C)CO)S2(=O)=O | 21 | / | / | / | /
COc1ccc(O)c(/C=N/Nc2nc(Nc3ccccc3)nc(-n3nc(C)cc3C)n2)c1 | / | 23 | 65 | 62* | -9
O=C(COC(=O)CCc1c[nH]c2ccccc12)NCc1ccc(Cl)cc1 | 31 | 18 | -11 | 46* | 0
Cc1ccc(C)c(NC(=O)c2cc3ccccc3o2)c1 | -95 | -172 | -118 | -34 | -20
SMILES | PAX8 reporter | aSyn UTR inh | Shn3 inh set2 | EBV LMP1 NFkB | MITF TRPM1 inh
O=C(CSc1n[nH]c(-c2ccccn2)n1)Nc1ccccc1F | -3 | 2 | 43 | 2 | 5
CC(=O)c1c(C)[nH]c(C(=O)OCC(=O)Nc2ccc(Cl)cc2[N+](=O)[O-])c1C | 36 | -37 | 92* | 23 | 11
O=C(CN1CCN(Cc2ccccc2Cl)CC1)N/N=C/C=C\c1ccccc1[N+](=O)[O-] | / | 9 | -1 | 3 | -1
COc1cccc2c1C(=O)c1c(O)c3c(c(O)c1C2=O)C[C@](O)(C(C)=O)C[C@H]3O[C@@H]1C[C@@H](N)[C@@H](O)[C@@H](C)O1 | 112* | 111* | 94* | 91* | 88*
C/C(=N\NC(=O)c1nnn(-c2nonc2N)c1CN(C)c1ccccc1)c1ccccn1 | / | 88* | 92* | 15 | 24
C[C@H](CO)N1C[C@H](C)[C@@H](CN(C)Cc2ccc(Cl)c(Cl)c2)Oc2ccc(NC(=O)Nc3ccc(F)cc3)cc2CC1=O | 84* | / | / | / | /
Cc1ccc(-c2c[nH]c(=S)n2-c2ccccc2)cc1 | -20 | -30 | 11 | -3 | -3
CC1Cc2ccccc2N1C(=O)CSc1nc(-c2ccccc2)cs1 (stereo not drawn) | -9 | -9 | -6 | 2 | -3
C[C@H]1CN([C@@H](C)CO)C(=O)c2cc(NC(=O)Cc3cn(C)c4ccccc34)ccc2O[C@H]1CN(C)S(=O)(=O)c1ccc(Cl)cc1 | 14 | / | / | / | /
COc1ccccc1-n1c(-c2ccco2)n[nH]c1=S | 7 | 4 | -15 | -3 | -14
C[C@@H]1CN([C@H](C)CO)C(=O)Cc2cc(NC(=O)Nc3ccc(C(F)(F)F)cc3)ccc2O[C@H]1CN(C)Cc1ccc(Oc2ccccc2)cc1 | -11 | / | / | / | /
COCCNC(=O)C(=O)NCC1OCCN1C(=O)c1ccc(Cl)cc1 (stereo not drawn) | -2 | 20 | -5 | 80* | -2
CN1C(=O)c2cc(NC(=O)Nc3ccc(F)cc3)ccc2OC[C@@H]2O[C@@H](CC(=O)NC3CCC3)CC[C@@H]21 | 50 | / | / | / | /
CCOC(=O)c1c(C)[nH]c(C)c1C(=O)CSc1nc2ccccc2c(=O)n1-c1ccc(CC)cc1 | -18 | 13 | 90* | 20 | 12
Cc1ccc(C)c(N2CCN(C(=O)c3ccc4c(=O)n5c(nc4c3)CCCCC5)CC2)c1 | 42 | 19 | 16 | 5 | 9
COc1ccc(S(=O)(=O)N(C)C[C@H]2Oc3ccc(NC(=O)Nc4ccc(C(F)(F)F)cc4)cc3CC(=O)N([C@@H](C)CO)C[C@H]2C)cc1 | 18 | / | / | / | /
COc1ccc(C)cc1NC(=O)C1CCCN(S(=O)(=O)c2cccc3nonc23)C1 (stereo not drawn) | 141* | 2 | 3 | 3 | -9
Cn1nnnc1N=N/C(=N/Nc1ccccc1)c1ccccc1 | 48 | 104* | 46 | 60* | 9
